Measurements: publication PMC11574364

What was measured:
Assay in all cases: protein domain microarray probed with biotinylated miRNA; Domain array: 20 mM Tris-HCl pH 7.4, 200 mM KCl, 0.2 mM EDTA, 0.05% NP40, 2 ug/ul heparin, overnight 4 C. ORF array: PBS pH 7.0 with RNase inhibitor, 100 ng RNA; high values mean tight binding
Settings in all cases: ssRNA
hnRNP-D0 = hnRNP-D0 (Homo sapiens, UniProt Q14103)
PABPC1L = PABPC1L (Homo sapiens, UniProt Q4VXU2)
NCL = NCL (Homo sapiens, UniProt P19338)
PABPN1 = target: T1, PABPN1 (Homo sapiens, UniProt Q86U42)
T1 sequence: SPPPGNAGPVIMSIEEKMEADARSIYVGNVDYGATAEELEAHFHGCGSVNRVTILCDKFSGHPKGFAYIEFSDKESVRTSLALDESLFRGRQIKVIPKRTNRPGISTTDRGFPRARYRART

CNOT4 = target: T2, CNOT4 (Homo sapiens, UniProt O95628)
T2 sequence: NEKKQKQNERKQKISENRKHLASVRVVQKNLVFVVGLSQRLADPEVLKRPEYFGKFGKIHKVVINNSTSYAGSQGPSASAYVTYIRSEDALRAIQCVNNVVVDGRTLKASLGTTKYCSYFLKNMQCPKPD

CSTF2 = target: T3, CSTF2 (Homo sapiens, UniProt P33240)
T3 sequence: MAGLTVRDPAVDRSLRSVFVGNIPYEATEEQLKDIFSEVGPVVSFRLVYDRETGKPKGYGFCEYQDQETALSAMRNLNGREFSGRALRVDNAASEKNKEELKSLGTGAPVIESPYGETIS

DRBP1(3-4) = target: T4, DRBP1(3-4) (Homo sapiens, UniProt Q8IUH3)
T4 sequence: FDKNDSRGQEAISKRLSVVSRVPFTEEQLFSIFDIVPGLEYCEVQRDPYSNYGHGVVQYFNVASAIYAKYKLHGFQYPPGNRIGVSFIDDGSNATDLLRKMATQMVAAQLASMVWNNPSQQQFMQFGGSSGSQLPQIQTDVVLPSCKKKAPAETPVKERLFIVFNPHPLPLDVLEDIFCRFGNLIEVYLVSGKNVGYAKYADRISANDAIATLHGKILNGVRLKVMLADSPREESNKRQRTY

hnRNP-A/B = hnRNP-A/B (Homo sapiens, UniProt Q99729)
CPSF7 = target: T5, CPSF7 (Homo sapiens, UniProt Q8N684)
T5 sequence: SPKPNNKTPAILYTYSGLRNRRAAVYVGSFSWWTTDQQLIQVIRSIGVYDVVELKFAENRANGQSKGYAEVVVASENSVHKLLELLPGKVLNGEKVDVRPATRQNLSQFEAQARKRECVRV

HNRNPA1L2 = HNRNPA1L2 (Homo sapiens, UniProt Q32P51)
DAZ4 = target: T6, DAZ4 (Homo sapiens, UniProt Q86SG3)
T6 sequence: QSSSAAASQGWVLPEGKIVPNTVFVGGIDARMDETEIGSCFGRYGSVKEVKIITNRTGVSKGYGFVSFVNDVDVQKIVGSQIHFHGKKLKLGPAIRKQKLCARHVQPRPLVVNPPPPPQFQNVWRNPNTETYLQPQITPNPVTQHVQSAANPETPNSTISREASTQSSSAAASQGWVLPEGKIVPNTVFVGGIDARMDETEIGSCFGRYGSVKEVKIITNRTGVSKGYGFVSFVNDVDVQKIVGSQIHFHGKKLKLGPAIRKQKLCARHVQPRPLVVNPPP

hnRNP-M(1-2) = target: T7, hnRNP-M(1-2) (Homo sapiens, UniProt P52272)
T7 sequence: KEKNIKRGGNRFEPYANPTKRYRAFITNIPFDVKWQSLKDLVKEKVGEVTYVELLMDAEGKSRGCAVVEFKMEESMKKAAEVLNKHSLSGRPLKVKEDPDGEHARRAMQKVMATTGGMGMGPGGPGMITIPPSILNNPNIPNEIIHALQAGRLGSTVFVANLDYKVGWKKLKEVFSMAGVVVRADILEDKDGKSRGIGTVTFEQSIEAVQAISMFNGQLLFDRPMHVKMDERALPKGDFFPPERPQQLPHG

hnRNP-A3 = hnRNP-A3 (Homo sapiens, UniProt P51991)
LARP7(2) = target: T8, LARP7(2) (Homo sapiens, UniProt Q4G0J3)
T8 sequence: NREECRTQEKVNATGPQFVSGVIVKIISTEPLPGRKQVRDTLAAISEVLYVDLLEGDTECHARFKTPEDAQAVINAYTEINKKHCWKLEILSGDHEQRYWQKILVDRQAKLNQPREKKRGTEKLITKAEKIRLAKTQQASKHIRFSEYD

hnRNP-A1 = hnRNP-A1 (Homo sapiens, UniProt P09651)
eIF3-delta = eIF3-delta (Homo sapiens, UniProt O75821)
hnRNP-R = target: T9, hnRNP-R (Homo sapiens, UniProt O43390)
T9 sequence: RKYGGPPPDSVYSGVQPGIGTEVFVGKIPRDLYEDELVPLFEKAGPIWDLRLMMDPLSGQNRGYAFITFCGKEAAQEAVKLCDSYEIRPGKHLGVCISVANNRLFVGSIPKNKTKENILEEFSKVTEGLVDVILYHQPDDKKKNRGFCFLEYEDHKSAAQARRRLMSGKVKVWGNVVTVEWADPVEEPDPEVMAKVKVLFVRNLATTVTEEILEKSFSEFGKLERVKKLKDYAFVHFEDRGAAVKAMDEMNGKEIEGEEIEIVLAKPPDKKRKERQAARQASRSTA

LKAP = target: T10, LKAP (Homo sapiens, UniProt Q9Y4F3)
T10 sequence: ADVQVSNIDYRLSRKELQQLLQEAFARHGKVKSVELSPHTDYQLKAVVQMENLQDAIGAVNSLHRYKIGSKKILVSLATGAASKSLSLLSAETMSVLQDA

DAZ1 = target: T11, DAZ1 (Homo sapiens, UniProt Q9NQZ3)
T11 sequence: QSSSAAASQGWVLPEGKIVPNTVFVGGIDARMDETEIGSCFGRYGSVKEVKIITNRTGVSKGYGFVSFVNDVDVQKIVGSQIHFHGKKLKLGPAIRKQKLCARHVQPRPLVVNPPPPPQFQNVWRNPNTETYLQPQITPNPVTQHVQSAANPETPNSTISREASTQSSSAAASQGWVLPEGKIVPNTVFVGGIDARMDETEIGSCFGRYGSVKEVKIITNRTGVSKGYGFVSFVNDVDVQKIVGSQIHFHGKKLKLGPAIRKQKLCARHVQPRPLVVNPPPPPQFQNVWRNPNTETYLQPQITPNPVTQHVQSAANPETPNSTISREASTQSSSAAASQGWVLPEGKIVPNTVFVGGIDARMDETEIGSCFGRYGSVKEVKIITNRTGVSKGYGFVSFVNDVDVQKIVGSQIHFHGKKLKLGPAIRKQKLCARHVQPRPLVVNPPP

G3BP-1 = G3BP-1 (Homo sapiens, UniProt Q13283)
Sequence of G3BP-1 (Q13283 320-435): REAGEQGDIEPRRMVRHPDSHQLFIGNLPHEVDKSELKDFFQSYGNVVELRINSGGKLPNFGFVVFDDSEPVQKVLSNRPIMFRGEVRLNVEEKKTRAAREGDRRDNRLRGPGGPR

Sequence of hnRNP-D0 (Q14103 80-280): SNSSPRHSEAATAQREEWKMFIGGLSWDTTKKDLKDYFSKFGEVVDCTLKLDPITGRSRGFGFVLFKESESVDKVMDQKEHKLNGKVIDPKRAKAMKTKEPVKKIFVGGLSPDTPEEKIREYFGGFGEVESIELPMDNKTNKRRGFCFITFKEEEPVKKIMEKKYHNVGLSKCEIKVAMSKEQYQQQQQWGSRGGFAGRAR
Sequence of HNRNPA1L2 (Q32P51 1-205): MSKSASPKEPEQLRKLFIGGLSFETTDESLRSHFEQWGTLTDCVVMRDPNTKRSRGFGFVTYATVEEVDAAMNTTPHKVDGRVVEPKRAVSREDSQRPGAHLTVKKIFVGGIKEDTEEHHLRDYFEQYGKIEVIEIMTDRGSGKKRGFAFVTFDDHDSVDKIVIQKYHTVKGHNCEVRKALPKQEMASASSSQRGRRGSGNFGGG
Sequence of NCL (P19338 288-670): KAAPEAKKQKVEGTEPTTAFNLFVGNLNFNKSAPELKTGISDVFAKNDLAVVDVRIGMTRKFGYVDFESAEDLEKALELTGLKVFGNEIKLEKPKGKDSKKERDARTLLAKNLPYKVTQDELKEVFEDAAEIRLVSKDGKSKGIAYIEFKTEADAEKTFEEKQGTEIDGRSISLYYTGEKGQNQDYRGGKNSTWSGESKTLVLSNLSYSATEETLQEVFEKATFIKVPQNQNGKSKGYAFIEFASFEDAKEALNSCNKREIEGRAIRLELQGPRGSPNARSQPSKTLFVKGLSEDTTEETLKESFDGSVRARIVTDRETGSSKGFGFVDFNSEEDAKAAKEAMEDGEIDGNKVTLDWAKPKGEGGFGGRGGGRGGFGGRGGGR
Sequence of hnRNP-A1 (P09651 1-205): as the sequence (Q32P51 1-205) above, with A5E, T74A, T75R, K171N, P182S, R197S counted along it
Sequence of hnRNP-A/B (Q99729 50-250): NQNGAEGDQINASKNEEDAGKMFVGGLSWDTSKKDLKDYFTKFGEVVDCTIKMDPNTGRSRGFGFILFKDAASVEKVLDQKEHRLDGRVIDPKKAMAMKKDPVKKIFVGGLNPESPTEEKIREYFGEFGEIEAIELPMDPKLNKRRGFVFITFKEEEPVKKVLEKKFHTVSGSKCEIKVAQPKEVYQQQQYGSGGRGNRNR
Sequence of PABPC1L (Q4VXU2 1-390): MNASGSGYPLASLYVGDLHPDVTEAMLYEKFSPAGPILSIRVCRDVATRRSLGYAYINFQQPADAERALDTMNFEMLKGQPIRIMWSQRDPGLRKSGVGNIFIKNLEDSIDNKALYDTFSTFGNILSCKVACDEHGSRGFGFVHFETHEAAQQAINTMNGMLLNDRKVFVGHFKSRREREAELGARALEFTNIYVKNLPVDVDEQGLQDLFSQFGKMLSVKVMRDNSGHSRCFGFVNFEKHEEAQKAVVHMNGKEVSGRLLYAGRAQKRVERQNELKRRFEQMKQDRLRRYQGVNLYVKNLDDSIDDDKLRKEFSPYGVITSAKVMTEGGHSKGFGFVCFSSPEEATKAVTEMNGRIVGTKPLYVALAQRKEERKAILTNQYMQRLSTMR
Sequence of eIF3-delta (O75821 220-320, stated change not applied): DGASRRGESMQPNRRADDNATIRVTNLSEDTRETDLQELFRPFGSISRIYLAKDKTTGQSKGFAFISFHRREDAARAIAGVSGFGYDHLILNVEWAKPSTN
Sequence of hnRNP-A3 (P51991 15-225): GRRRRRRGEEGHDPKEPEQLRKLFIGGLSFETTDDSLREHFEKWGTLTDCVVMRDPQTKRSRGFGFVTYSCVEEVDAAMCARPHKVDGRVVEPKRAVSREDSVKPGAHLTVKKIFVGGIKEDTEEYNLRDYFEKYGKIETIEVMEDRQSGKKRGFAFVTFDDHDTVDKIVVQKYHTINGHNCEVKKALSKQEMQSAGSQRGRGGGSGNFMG

Sequence: UGAGGUAGUAGGUUGUAUGGUU
- binding signal (hnRNP-D0): 1386 ± 9.72 fluorescence intensity
- binding signal (PABPC1L): 1355 ± 13.5 fluorescence intensity
- binding signal (NCL): 2733 ± 6.99 fluorescence intensity
- binding signal (PABPN1): 2730 ± 37.5 fluorescence intensity
- binding signal (CNOT4): 263.8 ± 1.66 fluorescence intensity
- binding signal (CSTF2): 877 ± 50.3 fluorescence intensity
- binding signal (DRBP1(3-4)): 95.6 ± 13.4 fluorescence intensity
- binding signal (hnRNP-A/B): 1148 ± 9.7 fluorescence intensity
- binding signal (CPSF7): 58.9 ± 3.79 fluorescence intensity
- binding signal (HNRNPA1L2): 644 ± 46.8 fluorescence intensity
- binding signal (DAZ4): 778 ± 25.6 fluorescence intensity
- binding signal (hnRNP-M(1-2)): 1452 ± 3.71 fluorescence intensity
- binding signal (hnRNP-A3): 1730 ± 33.6 fluorescence intensity
- binding signal (LARP7(2)): 511 ± 8.38 fluorescence intensity
- binding signal (hnRNP-A1): 74.6 ± 1.05 fluorescence intensity
- binding signal (eIF3-delta): 262 ± 21.2 fluorescence intensity
- binding signal (hnRNP-R): 666 ± 24.3 fluorescence intensity
- binding signal (LKAP): 65.2 ± 2.55 fluorescence intensity
- binding signal (DAZ1): 673 ± 9.53 fluorescence intensity
- binding signal (G3BP-1): 1240 ± 13.5 fluorescence intensity

Sequence: UGAGGUAGUAGGUUGUAUAGUU
- binding signal (hnRNP-D0): 580 ± 40.2 fluorescence intensity
- binding signal (PABPC1L): 626 ± 62.6 fluorescence intensity
- binding signal (NCL): 1458 ± 3.11 fluorescence intensity
- binding signal (PABPN1): 2100 ± 89.2 fluorescence intensity
- binding signal (CNOT4): 73.77 ± 0.226 fluorescence intensity
- binding signal (CSTF2): 546 ± 37.1 fluorescence intensity
- binding signal (hnRNP-A/B): 453 ± 6.64 fluorescence intensity
- binding signal (CPSF7): 21.4 ± 4.04 fluorescence intensity
- binding signal (HNRNPA1L2): 226 ± 23.1 fluorescence intensity
- binding signal (DAZ4): 215 ± 41.8 fluorescence intensity
- binding signal (hnRNP-M(1-2)): 581.3 ± 5.61 fluorescence intensity
- binding signal (hnRNP-A3): 952 ± 63 fluorescence intensity
- binding signal (LARP7(2)): 179 ± 11.7 fluorescence intensity
- binding signal (hnRNP-A1): 22 ± 6.92 fluorescence intensity
- binding signal (eIF3-delta): 80.4 ± 7.03 fluorescence intensity
- binding signal (hnRNP-R): 109 ± 5.8 fluorescence intensity
- binding signal (DAZ1): 193 ± 22.1 fluorescence intensity
- binding signal (G3BP-1): 286 ± 21.3 fluorescence intensity

Sequence: UGAGGUAGUAGGUUGUGUGGUU
- binding signal (hnRNP-D0): 1275 ± 12.6 fluorescence intensity
- binding signal (PABPC1L): 1150 ± 102 fluorescence intensity
- binding signal (NCL): 2320 ± 38.6 fluorescence intensity
- binding signal (PABPN1): 2208 ± 3.21 fluorescence intensity
- binding signal (CNOT4): 448 ± 8.85 fluorescence intensity
- binding signal (CSTF2): 1760 ± 71.7 fluorescence intensity
- binding signal (DRBP1(3-4)): 117 ± 36.4 fluorescence intensity
- binding signal (hnRNP-A/B): 1294 ± 7.55 fluorescence intensity
- binding signal (CPSF7): 106 ± 4.55 fluorescence intensity
- binding signal (HNRNPA1L2): 551 ± 58 fluorescence intensity
- binding signal (DAZ4): 843.32 ± 0.516 fluorescence intensity
- binding signal (hnRNP-M(1-2)): 1470 ± 31 fluorescence intensity
- binding signal (hnRNP-A3): 1660 ± 31.6 fluorescence intensity
- binding signal (LARP7(2)): 632 ± 5.09 fluorescence intensity
- binding signal (hnRNP-A1): 77.3 ± 27.2 fluorescence intensity
- binding signal (eIF3-delta): 338 ± 7.23 fluorescence intensity
- binding signal (hnRNP-R): 693 ± 1.68 fluorescence intensity
- binding signal (LKAP): 91.94 ± 0.665 fluorescence intensity
- binding signal (DAZ1): 709 ± 20.1 fluorescence intensity
- binding signal (G3BP-1): 1380 ± 17 fluorescence intensity
